FLuc modulator: qHTS profiling assay for firefly luciferase inhibitor/activator using purifed enzyme and Km concentrations of substrates (counterscreen for miR-21 project); Luciferin 4-monooxygenase (Photinus pyralis), P08659; purified FLuc, Km substrates, luminescence inhibition; AID 588342, 2011; Potency, µM (top dose mostly 57.5 µM), without a hit: at the top dose activity change, negative = inhibition, usual class: inhibitors; actives 6.9% (n = 360,000);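 further: plate controls were vehicle for no effect and reference inhibitor for full effect; nearly all actives have a fitted effect of over 55% in size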
Target sequence (P08659 whole entry, looked up): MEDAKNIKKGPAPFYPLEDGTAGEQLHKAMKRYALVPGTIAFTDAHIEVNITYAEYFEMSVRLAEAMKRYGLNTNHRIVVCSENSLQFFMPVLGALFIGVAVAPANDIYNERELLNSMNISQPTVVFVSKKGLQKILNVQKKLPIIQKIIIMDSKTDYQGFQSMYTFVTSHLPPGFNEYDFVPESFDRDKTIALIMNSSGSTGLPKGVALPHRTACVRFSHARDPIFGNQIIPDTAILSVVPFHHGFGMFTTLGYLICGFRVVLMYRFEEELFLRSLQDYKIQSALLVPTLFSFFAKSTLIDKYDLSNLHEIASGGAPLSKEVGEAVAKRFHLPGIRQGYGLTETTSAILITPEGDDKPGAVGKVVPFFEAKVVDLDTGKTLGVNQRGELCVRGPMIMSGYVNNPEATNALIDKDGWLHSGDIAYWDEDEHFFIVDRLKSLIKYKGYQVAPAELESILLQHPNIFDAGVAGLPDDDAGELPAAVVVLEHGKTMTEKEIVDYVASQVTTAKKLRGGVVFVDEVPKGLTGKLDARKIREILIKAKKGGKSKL
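Biochemical qHTS of compounds, final roughly 60 µM downward over six points, against 10 nM purified firefly luciferase using Km concentrations of substrates (10 uM D-luciferin, 10 uM ATP) in Tris acetate pH 7.5 buffer; luminescence output.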
SMN2 splice enh: qHTS Assay for Enhancers of SMN2 Splice Variant Expression; Potency, µM (titrated, usually from 46.1 µM), without a hit: top-dose activity change, positive = activation, most hits filed as activators; HEK293 SMN2-luciferase splicing reporter, luminescence, 30-36 h; actives 2.8% (n = 210,000); further: % of control where 0% means no effect; nearly all actives have a fitted effect of over 55% in size
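qHTS luciferase splicing reporter: luminescence rises when SMN2 exon 7 is included in transfected HEK293 cells. Compound exposure lasted 30-36 h at 37C, with 4.5 mM final sodium butyrate as control, followed by a ONE-Glo read.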
Rab9 prom act: qHTS Assay for Rab9 Promoter Activators; AID 485297, 2010; actives 2.8% (n = 320,000); Huh7 Rab9 promoter-luciferase reporter, luminescence, 24 h; Potency, µM (doses to about 9.22 µM), without a hit: at the highest dose activation, negative = inhibition, hits mostly activators; further: % of control where 0% means no effect; nearly all actives have a fitted effect of over 60% in size
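Luminescence from Amplite-detected luciferase (10 minutes, ambient) reports Rab9 promoter activation. Before that, stable Rab9-luciferase Huh7 cells (1500/well, reduced-serum OP-MEM I plus 10% FBS) were exposed to compound for 24 hours at 37C.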
NPC1 prom act: qHTS Assay for NPC1 Promoter Activators; Huh7 NPC1 promoter luciferase reporter, 24 h; Potency, µM (highest dose often 9.22 µM), for inactives: at the highest dose activation, most hits filed as activators; actives 2.4% (n = 320,000); AID 485313, 2010; further: % of control where 0% means no effect; nearly all actives have a fitted effect of over 60% in size
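Luciferase expression driven by the NPC1 promoter was measured in stably transfected Huh7 cells after a 24 h compound incubation, using a luciferase reagent and a luminescence read.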
Luc counter: Counterscreen for Luciferase (Kinase-Glo TM) Inhibition; Potency, µM (doses to about 38.3 µM), for the others: at the top dose activity change, negative = inhibition, hits mostly inhibitors; actives 0.28% (n = 200,000); Luciferin 4-monooxygenase (Photuris pensylvanica), Q27757; Kinase-Glo luciferase, ATP luminescence, 8 min; further: on the % scale 0 is the no-effect control and ±100 the full control effect; nearly all actives have a fitted effect of over 60% in size
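Luminescence was the read-out, taken after 8-minute incubation at ambient temperature. Luciferase turned over luciferin with 10 uM ATP in imidazole pH 7.2 buffer containing KCl, MgCl2, Tween 20 and BSA.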
ELG1 genotox: qHTS screen for small molecules that induce genotoxicity in human embryonic kidney (HEK293T) cells expressing luciferase-tagged ELG1 | Potency, µM (series often up to 46 µM), for the others: top-dose activity change, positive = activation, most hits filed as activators | HEK293T ELG1-luciferase reporter, luminescence, 16 h | AID 504466, 2011 | actives 1.3% (n = 330,000); further: % of control where 0% means no effect; nearly all actives have a fitted effect of over 60% in size
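Genotoxic stress is detected as increased luminescence from luciferase-tagged ELG1 in HEK293T cells, measured with ONE-Glo after a 16 hr treatment at 37 °C.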
* marks the source's active call; other numbers are inactive results; ? = inconclusive; . = not tested or not shown; [ ] = another dose, or the depositor's remark. A selection: hits, their analogues and other compounds. The true share with any hit is near 7.4%. The call rests on the fitted dose curve; in most records, active means well fitted curve in the direction sought with a large enough effect; inconclusive means small, poorly fitted or top-dose-only effect, or another doubt; inactive means no such curve, though single readings can be large; an effect the other way counts as inactive or inconclusive. Potency means the concentration at half of the fitted maximal effect.

SMILES	FLuc modulator	SMN2 splice enh	Rab9 prom act	NPC1 prom act	Luc counter	ELG1 genotox
Cc1cc(-c2ccc(Cl)cc2)n2nc(C)cc2n1	-1%	.	3%	-4%	.	-1%
CC(C)(C)c1ccc(C(=O)Nc2ccc(F)cc2)s1	1.2µM*	.	0.63µM*	0.71µM*	.	2.9µM*
Clc1ccc(-c2c(C3=NCCCN3)nnn2-c2ccc(Cl)cc2)cc1	5%	.	-3%	-1%	.	-6%
CS(=O)(=O)c1ccc2nc(NC(=O)c3ccccc3Br)sc2c1	9.5µM*	.	?	2.8µM*	.	?
O=C(OCc1nnc(-c2ccc(Cl)cc2)o1)C12CC3CC(CC(O)(C3)C1)C2	5.4µM*	12%	2.2µM*	2.8µM*	0%	?
Cc1cc(C)c(N2CCN(S(=O)(=O)N3CCCCCC3)CC2)c(C)c1	0%	?	1%	-2%	-1%	-4%
Cc1nnc(SCC(=O)NC(=O)Nc2ccc3c(c2)OCCO3)n1N	17µM*	.	1.8µM*	?	.	3%
C=CCn1cc(/C=N\NC(=O)c2cc3c(ccc4ccccc43)o2)c2ccccc21	?	3%	4%	-1%	5%	-6%
Cc1nc2ccc(NC(=O)Cc3ccc(Br)cc3)cc2s1	-17%	.	1%	-4%	.	3%
CN(C)c1ccc(/C=c2\sc3n(c2=O)CCCN=3)cc1	0.24µM*	1.6µM*	0.32µM*	0.4µM*	?	?
O=C(CN1C(=O)S/C(=C\c2cccs2)C1=O)Nc1ccc(C(=O)O)c(O)c1	24µM*	.	8%	1%	.	-1%
Cc1cc(=O)oc2cc(NC(=O)c3cccc(F)c3)ccc12	-16%	.	1.4µM*	?	.	13%
CCOc1ccc(-n2nc(CO)c(C(=O)NCc3cccc(OC)c3)n2)cc1	15µM*	-14%	.	.	.	.
O=C(COC(=O)CNC(=O)c1ccccc1Cl)NC1CC1	.	.	.	.	.	5%
COc1ccc2c(c1)oc(=O)c1cc(OC)ccc12	3µM*	.	2.5µM*	2.5µM*	.	10µM*
CCn1nc(C)c(Br)c1-c1nc(CS(=O)(=O)c2ccc(F)cc2)no1	-3%	.	4%	-3%	.	0%
COc1ccccc1/C=N/OCc1cc(C(C)=O)ccc1OC	-7%	.	-1%[1.84 µM]	-3%	.	3%
COc1ccc2nc(SCC(=O)N3CC(=O)Nc4ccccc43)c(C#N)cc2c1	?	11%	-12%	-8%	3%	-9%
CCc1cc(=O)oc2cc(OCC(=O)NCC3CCC(C(=O)O)CC3)ccc12 (stereo not drawn)	7%	.	-2%	0%	.	-1%
COc1cc(CN(C(=O)c2ccc(OC(C)C)cc2)c2ccccn2)cc(OC)c1OC	-9%	.	.	.	.	.
CCN(CC)S(=O)(=O)c1ccc(NC(=O)[C@H](CSCc2ccccc2)N2Cc3ccccc3C2=O)cc1	5%	4.5µM*	.	.	.	.
O=C(NCC(c1ccc(Cl)cc1)N1CCCCC1)c1ccccc1F (stereo not drawn)	6%	.	.	.	.	.
Cc1nc2ccc(NC(=O)c3cc(Cl)ccn3)cc2s1	1.5µM*	.	0.5µM*	0.71µM*	.	1.3µM*
CC1CCN(c2nc3ccc(C(=O)NCc4ccccc4)cc3s2)CC1	12µM*	-24%	.	.	.	.
Cc1cc(C(=O)Nc2ccc(S(=O)(=O)Nc3onc(C)c3C)cc2)c(C)o1	?	14%	12%	0%	3%	1%
SMILES	FLuc modulator	SMN2 splice enh	Rab9 prom act	NPC1 prom act	Luc counter	ELG1 genotox
CCN(CC(=O)NCc1ccc(Cl)cc1)C(=O)CN1C(=O)NC(C)(c2ccccc2)C1=O (stereo not drawn)	3%	.	2%	1%	.	-3%
O=C(Cn1c(SCc2ccc(F)cc2)nc2cccnc21)Nc1ccccc1F	9.5µM*	.	.	.	.	.
COc1ccc(CC(=O)OC(C)C(=O)NC2CCCCC2C)cc1 (stereo not drawn)	1%	.	-1%	-2%	.	1%
COc1ccc(/C=C\c2onc(C)c2S(=O)(=O)N2CCC(C(=O)Nc3ccc(Cl)cc3)CC2)cc1	0%	-4%	.	.	.	.
CCOC(=O)c1cnn(-c2nc(-c3ccccc3)cs2)c1C(F)(F)F	?	-10%	-3%	-5%	4%	0%
Cc1cccc(-c2ccc(C=Nc3c(C)n(C)n(-c4ccccc4)c3=O)o2)c1	24µM*	-8%	9%	7%	-2%	0%
COc1ccc2oc(=O)c(-c3csc(Nc4cccc(O)c4)n3)cc2c1	1.7µM*	?	-2%	11%	-2%	0%
CCC(=O)Nc1nnc(-c2cccs2)s1	-15%	21%	?	17%	0%	?
O=C(/C=C/c1ccc2c(c1)OCO2)N1CCOCC1	17µM*	.	26%	19%	-4%	11%
O=[N+]([O-])c1ccc(N/N=C/c2cccnc2)cc1	?	.	-13%	6%	.	-7%
Cc1c(C(=O)N/N=C/c2ccoc2)cccc1[N+](=O)[O-]	-10%	.	1%	-1%	.	-1%
CCOC(=O)c1cnc(-c2ccccc2)nc1N1CCOCC1	-2%	2%	-6%	-4%	9%	-10%
Cc1ccc(NC(=O)c2ccc3c(c2)C(=O)N(Cc2cccnc2)C3=O)c(C)c1	1%	-11%	-3%	-1%	2%	2%
Oc1ccc(Cl)cc1/C=C/c1ccc2cccc(O)c2n1	21µM*	8%	-15%	-21%	3%	?
O=C1OC(Cc2ccccn2)C(O)=C1C1=NCCCCN1 (stereo not drawn)	?	10µM*	2.2µM*	2.2µM*	-2%	?
CCOC(=O)N1CCN(C(=O)c2ccc3c(c2)N=C(C)c2cc(Cl)ccc2S3)CC1	2%	.	-2%	-1%	.	-9%
CCOc1ccccc1C(=O)Nc1cc(C)ccc1NC(=O)c1ccco1	5%	.	-1%	-6%	.	-12%
O=C(Nc1cccc(NC(=O)c2cccs2)c1)c1ccco1	?	?	-1%	9%	0%	0%
CN(CCC#N)C(=S)Nc1ccc(S(=O)(=O)N2CCOCC2)cc1	-1%	4%	-2%	-6%	-1%	-4%
Cc1ccc(CNC(=O)CCCc2nnc3n(C)c(=O)c4sccc4n23)cc1	3%	.	.	.	.	.
CC(C)CCn1c(=O)c2sccc2n2c(CCCC(=O)Nc3ccc(C(C)C)cc3)nnc12	2%	.	.	.	.	.
